Laboratory results from PubChem BioAssay (NCI).
About 83,000 compounds went through this panel and 20% of them were active in at least one assay; those are over-represented in the sample as a whole.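 Negative percent growth values reflect cell death: -40 means 40% of the cells present at the start died, and -100 means all died.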 A number with no mark means an inactive call. Activity calls are given as the source filed them. Rule for the calls: active = growth percent below 10; inactive = the rest.

The compounds below were run on MDA-MB-468 breast (assay: NCI-60 one-dose screen, 48 h (100 = growth as untreated, 0 = no growth, -100 = all killed)). Settings: 10 µM unless noted.

Compound | growth
C=C1C(=O)O[C@H]2[C@H]1CC/C(C(=O)NCCCCCCCCNC(=O)/C1=C/CC[C@@]3(C)O[C@H]3[C@H]3OC(=O)C(=C)[C@@H]3CC1)=C\CC[C@@]1(C)O[C@@H]21 | 35.7%
Cc1cc(N2CCOCC2)nc(N(CCCNc2ccnc3cc(Cl)ccc23)Cc2ccc3c(c2)OCO3)n1 | -63.6% (active)
CS(=O)(=O)Nc1ccc(C(=O)NC(C(=O)NO)c2ccc(-c3cccc(F)c3)cc2)cc1 (stereo not given) | 95%
COc1ccccc1Nc1nnc(COc2ccc(CNC(=O)CCCC/C=C/C(C)C)cc2OC)o1 | 99.7%
NS(=O)(=O)c1ccc(CCN=C=S)cc1 | -6.54% (active)
CCOC(=O)c1nn(-c2ccc(S(N)(=O)=O)cc2)c2nc(C)cc(=O)n12 | 99%
Nc1ccc(-c2nnc(SCc3ccc(O)c4ncccc34)n2-c2ccccc2)cc1 | 9.01% (active)
Fc1cc2[nH]ncc2c2c3c(c(-c4cn[nH]c4C(F)(F)F)nc12)CCCC3 | -20.3% (active)
CN(C)c1ccc2c(c1)OC(N)=C(C#N)C2c1ccc2c(c1)CCCN2C (stereo not given) | 20.6%
COc1ccc(CCc2nc3cc(-c4c(C)noc4C)ccc3n2CCN2CCOCC2)cc1 | 9.69% (active)
CCCc1n(Cc2ccc3ccccc3c2)cc[n+]1Cc1ccc2ccccc2c1 | -45.4% (active)
C=CC(=O)N[C@H](/C=C/C(=O)OCC)Cc1ccc(-c2cc(Cl)cc(Cl)c2)cc1 | 88%
COc1cc(C(=O)N/N=C/c2cc3cc(OCc4ccccc4)ccc3nc2OC)cc(OC)c1OC | 85.2%
COc1cc(-c2nc3ccc(-c4nnc(SCC(=O)Nc5ccc(C(=O)/C=C/c6ccc(Cl)cc6)cc5)o4)cc3[nH]2)cc(OC)c1OC | 93%
COc1ccc(-c2n[nH]nc2-c2cc(OC)c(OC)c(OC)c2)cc1 | -0.494% (active)
COc1ccc(NC(=O)c2sc3nc(C)c(C(=O)/C=C/c4ccccc4)cc3c2N)cc1 | 44.4%
CC1(C)CC[C@]2(C(=O)NCC#CCN3CCOCC3)CC[C@]3(C)C(=CC[C@@H]4[C@@]5(C)Cc6c([nH]c7ccccc67)C(C)(C)[C@@H]5CC[C@]43C)[C@@H]2C1 | 90.8%
Cc1cc2nc(C(Cl)Cl)nc(-c3ccc(Cl)cc3)n2n1 | -47.3% (active)
c1cn2c(ccc3nc(-c4cn[nH]c4)c4c(c32)CCCC4)n1 | 42%
O=C(Nc1cccc(-n2cc(-c3ccncc3)c(-c3ccc(O)c(Cl)c3)n2)c1)Nc1ccc(Cl)c(Cl)c1 | 27.3%

Compound | growth
CN1CCN(CCC=C2c3ccccc3Sc3ccc(S(=O)(=O)N(C)C)cc32)CC1 | 21.1%
O=C1/C(=C\c2ccc(Cl)cc2)CN(C(=S)Nc2ccccc2)C/C1=C\c1ccc(Cl)cc1 | -64.4% (active)
Cc1cc(=O)oc2cc(OCCCOc3ccc(/C=C/C(=O)Nc4ccc(Br)cc4)cc3)ccc12 | 75.9%
COc1ccc(C(c2cc(OC)c(OC)c(OC)c2)N2CCCC2)cc1 (stereo not given) | 54.8%
CCCCNC(=O)Oc1ccc(/C(=C(\C)c2ccc(Cl)cc2)c2ccc(OCCN3CCCCC3)cc2)cc1 | 62.9%
NCCCc1nnc(CCC(=O)c2nc3ccccc3[nH]2)o1 | 107%
Nc1ncnc2c1C(c1ccc(Br)cc1)c1sc3c(F)cccc3c1O2 (stereo not given) | 103%
Cc1cc(OC(=O)c2ccc([N+](=O)[O-])cc2)nc2[nH]c(=O)sc12 | 100%
COc1ccc(C(=O)C2C(c3ccc(OC)cc3)CN(C)C23C(=O)Nc2ccccc23)cc1 (stereo not given) | 95.4%
O=C(c1ccc(O)c(C(=O)N2Cc3ccc(OCCC[P+](c4ccccc4)(c4ccccc4)c4ccccc4)cc3C2)c1)N1Cc2cccc(F)c2C1 | 2.97% (active)
O=C1NN(C(=O)c2ccccc2)C(c2ccc(Cl)c(Cl)c2)=C/C1=C\c1ccc([N+](=O)[O-])cc1 | 84.2%
C=C(C)[C@@H]1CC[C@]2(C(=O)N3CCN(C)CC3)CC[C@]3(C)[C@H](CC[C@@H]4[C@@]5(C)CCC(=O)C(C)(C)[C@@H]5CC[C@]43C)[C@@H]12 | 77.3%
CC(C)(C)CC(C)(C)Nc1c(-c2ccc(C(F)(F)F)cc2)nc2cnccn12 | 100%
COc1ccc(/C=C/C(=O)c2nnn(-c3ccc(C(=O)O)cc3)c2C)cc1OC | 84.6%
C/C(Cc1ccc(Cl)cc1)=C(\c1ccc(O)cc1)c1ccc(Cl)cc1 | 101%
CNc1ccc2c(c1)c1ccccc1n2C | 102%
O=S(=O)(NCCNc1cc(-c2cn(-c3ccccc3)nc2-c2cccc(O)c2)ccn1)c1ccc(F)cc1 | -22.4% (active)
Clc1ccc2c(NCCNc3nc(N4CCOCC4)nc4ccccc34)ccnc2c1 | 25.1%
Cn1c(=O)[nH]c(=O)c2nc3c(nc21)-c1ccccc1C3=O | 82.8%
O=[N+]([O-])c1ccc(OCCCOc2ccccc2)cc1 | 104%
